The source made the active and inactive calls. The rule behind the calls is not given here.

Sequence of Pantothenate synthetase (Mycobacterium tuberculosis (strain ATCC 25618 / H37Rv)) (P9WIL5 whole entry, looked up): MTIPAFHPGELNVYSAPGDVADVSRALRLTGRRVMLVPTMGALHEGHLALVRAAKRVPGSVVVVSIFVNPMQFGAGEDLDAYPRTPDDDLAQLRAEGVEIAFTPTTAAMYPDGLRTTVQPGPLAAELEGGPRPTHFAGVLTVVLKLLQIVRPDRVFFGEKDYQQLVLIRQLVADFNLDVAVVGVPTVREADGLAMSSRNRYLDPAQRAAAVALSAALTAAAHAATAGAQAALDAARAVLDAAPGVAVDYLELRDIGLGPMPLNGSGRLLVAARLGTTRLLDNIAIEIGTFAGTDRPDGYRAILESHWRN

The experiment has as its target Pantothenate synthetase (Mycobacterium tuberculosis (strain ATCC 25618 / H37Rv)) (UniProt P9WIL5). Kind of experiment: Recombinant Mtb pantothenate synthetase (PanC) inhibitors, coupled enzyme, confirmatory (AID 375).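 Note: 0% = full reaction with vehicle and 100% = no enzyme background.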 The settings on record: coupled enzyme assay; at 10 µM, hits give high values.
In the case of `COc1ccc2[nH]c(=O)c(CN(CCO)S(=O)(=O)c3ccc4c(c3)OCCO4)cc2c1`, the inhibition is 0% (inactive).
With `COc1ccc(C/C(O)=C(\C#N)c2nc3ccccc3s2)cc1`, the inhibition was 4% (inactive).
To `CCSc1ccccc1C(=O)NCc1ccc(S(N)(=O)=O)cc1` belongs 0% (inactive); to `COc1ccc(C(=O)CSc2nnc(-c3ccc(C)cc3)o2)cc1`, 1% (inactive).
Turning to `CCN(C#N)c1nc(NC(C)C)nc(NC(C)C)n1`, the inhibition was 5% (inactive).
In the case of `O=C(NCc1cccs1)C1CCN(S(=O)(=O)c2cccs2)CC1`, the inhibition was 0% (inactive).
In the case of `O=C(Cc1cccs1)Nc1nnc(CCc2ccccc2)s1`, the inhibition was 0% (inactive).
Take `c1ccc(OCCOc2ncnc3sccc23)cc1`: the inhibition was 0% (inactive).
Under `O=C(Cc1cccs1)Nc1ccccc1NC(=O)Cc1cccs1` stands 0% (inactive); under `O=C(CSc1nnc(COc2ccc(Cl)cc2)o1)N1CCN(c2ccccc2)CC1`, 0% (inactive).
As to `CC1CCN(CCn2c(=S)[nH]c3ncccc3c2=O)CC1`, the inhibition was 0% (inactive).
With `COc1ccccc1NC(=O)N(C1CCCC1)C1CCN(C(C)=O)CC1`, the inhibition is 1% (inactive).
Under `CSc1nnc(-c2cnccn2)n1Cc1ccccc1` stands 0% (inactive); under `Cc1ccc(S(=O)(=O)NC(=O)c2cc(C)n(CCCn3ccnc3)c2C)cc1`, 2% (inactive); under `CCOC(=O)N1CCC(N2C(=O)c3ccc(C(=O)NCc4ccco4)cc3C2=O)CC1`, 2% (inactive).
To `COc1ccc(S(=O)(=O)N2Cc3ccccc3CC2C(=O)Nc2ccc(O)cc2)cc1OC` (configuration not stated) belongs 10% (inactive).
Under `Cc1nnc(SCC(=O)N2CC(=O)Nc3ccccc32)n1-c1ccccc1` stands 2% (inactive).

The record behind these values is PubChem BioAssay.
